Experiment in all cases: DAPPL (digital affinity profiling via proximity ligation, sequencing); 10 mM Tris-HCl pH 7.5, 50 mM NaCl, 1 mM DTT, 4% glycerol, room temperature, 30 min; GST-TFs on glutathione beads, 16-mer random dsDNA library, 0.1% formaldehyde crosslink after washing; high values mean tight binding
Conditions in all cases: protein: recombinant; tags: N-terminal GST; dsDNA, one strand shown

One test has as its target T1, ERF (Homo sapiens, UniProt P50548 1-548).
T1 sequence: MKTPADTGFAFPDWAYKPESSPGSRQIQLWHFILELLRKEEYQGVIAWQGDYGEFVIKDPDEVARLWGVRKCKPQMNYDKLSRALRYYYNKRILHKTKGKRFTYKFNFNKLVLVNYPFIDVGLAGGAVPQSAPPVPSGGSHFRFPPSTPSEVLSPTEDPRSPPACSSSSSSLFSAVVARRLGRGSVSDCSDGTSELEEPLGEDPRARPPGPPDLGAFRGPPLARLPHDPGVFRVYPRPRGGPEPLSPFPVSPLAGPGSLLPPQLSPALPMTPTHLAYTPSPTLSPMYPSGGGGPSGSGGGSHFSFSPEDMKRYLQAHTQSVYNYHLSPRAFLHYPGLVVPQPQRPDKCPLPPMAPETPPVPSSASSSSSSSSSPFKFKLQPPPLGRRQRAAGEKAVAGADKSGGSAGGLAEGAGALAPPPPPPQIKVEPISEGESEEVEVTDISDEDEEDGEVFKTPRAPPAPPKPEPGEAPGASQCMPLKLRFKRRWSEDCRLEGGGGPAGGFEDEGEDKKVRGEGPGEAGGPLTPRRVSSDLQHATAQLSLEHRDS
In a few lines:
(§1)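 Sequencing on an Illumina NextSeq500 followed washing, crosslinking with 0.1% formaldehyde, proximity ligation (BsaI/T4 ligase, 1 h, 37 °C) and PCR amplification of pools that had been incubated for 30 min at room temperature with 200 nmole of a random double-stranded 16-mer DNA library in Tris/NaCl/DTT/glycerol buffer. Each pool held DNA-barcoded human transcription factors, expressed in yeast as GST fusions and captured on glutathione beads, plus a tag-only sample. Binding signal is a hexamer's read frequency for a factor divided by its frequency in the tag-only sample.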

The next test concerns the target T2, ETV3L (Homo sapiens, UniProt Q6ZN32 1-361).
T2 sequence: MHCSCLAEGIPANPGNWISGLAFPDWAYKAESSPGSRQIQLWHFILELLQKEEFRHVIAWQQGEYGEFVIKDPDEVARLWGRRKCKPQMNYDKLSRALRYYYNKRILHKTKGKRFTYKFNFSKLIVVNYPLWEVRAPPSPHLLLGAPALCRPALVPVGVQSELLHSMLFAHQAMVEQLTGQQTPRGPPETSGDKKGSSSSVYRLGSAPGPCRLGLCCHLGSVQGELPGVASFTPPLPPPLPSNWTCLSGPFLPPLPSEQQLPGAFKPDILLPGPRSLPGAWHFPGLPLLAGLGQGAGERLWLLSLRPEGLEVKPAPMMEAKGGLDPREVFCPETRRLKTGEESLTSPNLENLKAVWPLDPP
In a few lines: as §1

The target of the next test is T3, ETS2 (Homo sapiens, UniProt P15036 1-469).
T3 sequence: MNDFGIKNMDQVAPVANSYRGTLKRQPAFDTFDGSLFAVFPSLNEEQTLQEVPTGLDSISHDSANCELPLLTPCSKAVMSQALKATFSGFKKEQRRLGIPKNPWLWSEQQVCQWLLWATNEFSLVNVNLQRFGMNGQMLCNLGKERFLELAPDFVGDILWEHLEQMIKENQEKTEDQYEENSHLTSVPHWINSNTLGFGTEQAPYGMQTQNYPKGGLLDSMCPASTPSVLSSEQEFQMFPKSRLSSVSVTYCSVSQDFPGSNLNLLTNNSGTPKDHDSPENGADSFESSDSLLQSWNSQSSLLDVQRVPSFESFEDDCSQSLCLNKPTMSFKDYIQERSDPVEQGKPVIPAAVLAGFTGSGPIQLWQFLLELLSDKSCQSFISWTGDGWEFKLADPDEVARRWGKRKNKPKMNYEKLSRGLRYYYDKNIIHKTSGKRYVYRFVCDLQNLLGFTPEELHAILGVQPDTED
In a few lines: as §1

Another test deals with T4, SPDEF (Homo sapiens, UniProt O95238 1-335).
T4 sequence: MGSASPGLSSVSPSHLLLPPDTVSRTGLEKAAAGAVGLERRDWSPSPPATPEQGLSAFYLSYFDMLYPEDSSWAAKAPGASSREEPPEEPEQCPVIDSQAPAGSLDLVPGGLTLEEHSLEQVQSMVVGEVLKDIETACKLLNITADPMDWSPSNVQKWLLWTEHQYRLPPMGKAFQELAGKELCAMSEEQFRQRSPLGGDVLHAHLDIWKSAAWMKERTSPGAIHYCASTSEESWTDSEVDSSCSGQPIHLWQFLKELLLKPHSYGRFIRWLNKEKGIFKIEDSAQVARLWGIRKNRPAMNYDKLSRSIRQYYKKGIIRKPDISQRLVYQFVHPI
In a few lines:
as §1

The next test addresses T5, ETV7 (Homo sapiens, UniProt Q9Y603 1-341).
T5 sequence: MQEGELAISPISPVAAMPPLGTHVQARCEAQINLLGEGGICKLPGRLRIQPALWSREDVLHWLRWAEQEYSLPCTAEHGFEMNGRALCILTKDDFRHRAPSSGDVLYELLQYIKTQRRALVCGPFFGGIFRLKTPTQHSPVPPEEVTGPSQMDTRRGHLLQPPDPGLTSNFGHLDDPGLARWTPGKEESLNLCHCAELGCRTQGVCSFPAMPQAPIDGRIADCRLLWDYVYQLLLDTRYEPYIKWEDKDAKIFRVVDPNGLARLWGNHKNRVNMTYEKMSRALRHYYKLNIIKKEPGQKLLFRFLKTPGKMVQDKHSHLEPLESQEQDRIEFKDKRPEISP
In a few lines:
as §1

A further test has as its target T6, ELF5 (Homo sapiens, UniProt Q9UKW6-2 1-255).
T6 sequence: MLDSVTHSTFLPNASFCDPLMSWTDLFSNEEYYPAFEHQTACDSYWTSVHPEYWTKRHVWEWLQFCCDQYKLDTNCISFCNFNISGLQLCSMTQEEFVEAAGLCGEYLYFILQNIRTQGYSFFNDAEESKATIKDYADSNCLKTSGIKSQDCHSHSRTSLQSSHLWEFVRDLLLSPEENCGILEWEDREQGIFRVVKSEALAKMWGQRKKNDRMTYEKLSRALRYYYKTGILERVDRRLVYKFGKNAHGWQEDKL
In a few lines: as §1

In the next test the target is T7, ETV3 (Homo sapiens, UniProt P41162-2 1-143).
T7 sequence: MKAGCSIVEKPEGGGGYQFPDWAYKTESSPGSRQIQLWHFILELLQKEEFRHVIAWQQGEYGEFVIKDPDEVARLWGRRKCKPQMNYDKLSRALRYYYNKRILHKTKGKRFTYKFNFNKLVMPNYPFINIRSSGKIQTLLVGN
The method, boiled down: as §1

The next test addresses ETV6 (Homo sapiens, UniProt P41212 1-452). The method, boiled down:
as §1

Sequence of ETV6 (P41212 whole entry): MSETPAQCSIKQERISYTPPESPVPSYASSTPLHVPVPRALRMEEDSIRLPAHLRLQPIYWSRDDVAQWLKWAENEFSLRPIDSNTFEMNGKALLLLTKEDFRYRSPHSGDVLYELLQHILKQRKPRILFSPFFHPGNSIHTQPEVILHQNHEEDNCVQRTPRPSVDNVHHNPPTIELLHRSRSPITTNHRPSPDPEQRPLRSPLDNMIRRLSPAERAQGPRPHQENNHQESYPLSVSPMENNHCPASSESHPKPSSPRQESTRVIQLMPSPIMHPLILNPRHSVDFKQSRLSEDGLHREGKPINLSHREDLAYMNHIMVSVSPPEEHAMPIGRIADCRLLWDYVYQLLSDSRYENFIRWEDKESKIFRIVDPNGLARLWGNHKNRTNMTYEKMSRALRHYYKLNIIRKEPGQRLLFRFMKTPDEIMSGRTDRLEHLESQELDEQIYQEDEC

As to CTTGGC, the binding signal is 1.35 fold enrichment (6-mer frequency, TF over GST control) in the test with ERF; 1.15 fold enrichment (6-mer frequency, TF over GST control) with ETV3L; 1.03 fold enrichment (6-mer frequency, TF over GST control) in the test with ETS2; 1.14 fold enrichment (6-mer frequency, TF over GST control) in the test with SPDEF; 1.24 fold enrichment (6-mer frequency, TF over GST control) in the test with ETV7; 1.12 fold enrichment (6-mer frequency, TF over GST control) with ELF5. The binding signal in the test with ETV3 is 1.12 fold enrichment (6-mer frequency, TF over GST control); with ETV6, 1.1 fold enrichment (6-mer frequency, TF over GST control).

Take AAGTGG: the binding signal is 1.24 fold enrichment (6-mer frequency, TF over GST control) with ERF; 1.17 fold enrichment (6-mer frequency, TF over GST control) in the test with ETV3L; 1.19 fold enrichment (6-mer frequency, TF over GST control) with ETS2; 1.06 fold enrichment (6-mer frequency, TF over GST control) with SPDEF; 1.31 fold enrichment (6-mer frequency, TF over GST control) with ETV7; 1.24 fold enrichment (6-mer frequency, TF over GST control) with ELF5. In addition, the binding signal is 1.23 fold enrichment (6-mer frequency, TF over GST control) with ETV3 and 1.3 fold enrichment (6-mer frequency, TF over GST control) with ETV6.

AGAAGC: the binding signal in the test with ERF is 1.11 fold enrichment (6-mer frequency, TF over GST control); with ETV3L, 1.17 fold enrichment (6-mer frequency, TF over GST control); with ETS2, 1.09 fold enrichment (6-mer frequency, TF over GST control); with SPDEF, 1.15 fold enrichment (6-mer frequency, TF over GST control); with ETV7 it was 1.23 fold enrichment (6-mer frequency, TF over GST control); in the test with ELF5, 1.18 fold enrichment (6-mer frequency, TF over GST control). Also, the binding signal with ETV3 was 1.23 fold enrichment (6-mer frequency, TF over GST control); with ETV6, 1.14 fold enrichment (6-mer frequency, TF over GST control).

As to GTATAA, the binding signal in the test with ERF is 1.13 fold enrichment (6-mer frequency, TF over GST control); with ETV3L, 1.14 fold enrichment (6-mer frequency, TF over GST control); with ETS2 it was 1.08 fold enrichment (6-mer frequency, TF over GST control); with SPDEF, 1.07 fold enrichment (6-mer frequency, TF over GST control); with ETV7 it was 1.11 fold enrichment (6-mer frequency, TF over GST control); with ELF5, 1.11 fold enrichment (6-mer frequency, TF over GST control). Besides, the binding signal with ETV3 is 1.08 fold enrichment (6-mer frequency, TF over GST control); with ETV6 it was 1.08 fold enrichment (6-mer frequency, TF over GST control).

CGTCCT: the binding signal with ERF is 1.41 fold enrichment (6-mer frequency, TF over GST control); with ETV3L, 1.31 fold enrichment (6-mer frequency, TF over GST control); with ETS2 it was 1.28 fold enrichment (6-mer frequency, TF over GST control); in the test with SPDEF, 1.56 fold enrichment (6-mer frequency, TF over GST control); with ETV7, 1.45 fold enrichment (6-mer frequency, TF over GST control); with ELF5 it was 1.56 fold enrichment (6-mer frequency, TF over GST control). Further, the binding signal is 1.53 fold enrichment (6-mer frequency, TF over GST control) with ETV3 and 1.47 fold enrichment (6-mer frequency, TF over GST control) with ETV6.

On to TAGAAT, for which the binding signal in the test with ERF was 1.17 fold enrichment (6-mer frequency, TF over GST control); with ETV3L it was 1.09 fold enrichment (6-mer frequency, TF over GST control); in the test with ETS2, 1.06 fold enrichment (6-mer frequency, TF over GST control); in the test with SPDEF, 1.07 fold enrichment (6-mer frequency, TF over GST control); with ETV7, 1.13 fold enrichment (6-mer frequency, TF over GST control); in the test with ELF5 it was 1.08 fold enrichment (6-mer frequency, TF over GST control). The binding signal was 1.05 fold enrichment (6-mer frequency, TF over GST control) with ETV3 and 1.15 fold enrichment (6-mer frequency, TF over GST control) with ETV6.

TGTTTG: the binding signal in the test with ERF is 1.4 fold enrichment (6-mer frequency, TF over GST control); with ETV3L, 1.35 fold enrichment (6-mer frequency, TF over GST control); in the test with ETS2, 1.32 fold enrichment (6-mer frequency, TF over GST control); with SPDEF, 1.25 fold enrichment (6-mer frequency, TF over GST control); in the test with ETV7, 1.39 fold enrichment (6-mer frequency, TF over GST control); with ELF5, 1.29 fold enrichment (6-mer frequency, TF over GST control). Also, the binding signal is 1.35 fold enrichment (6-mer frequency, TF over GST control) with ETV3 and 1.41 fold enrichment (6-mer frequency, TF over GST control) in the test with ETV6.

TAAGCC: the binding signal with ERF was 1.15 fold enrichment (6-mer frequency, TF over GST control); with ETV3L, 1.2 fold enrichment (6-mer frequency, TF over GST control); with ETS2, 1.15 fold enrichment (6-mer frequency, TF over GST control); with SPDEF, 1.12 fold enrichment (6-mer frequency, TF over GST control); in the test with ETV7, 1.1 fold enrichment (6-mer frequency, TF over GST control); with ELF5, 1.03 fold enrichment (6-mer frequency, TF over GST control). The binding signal in the test with ETV3 is 1.12 fold enrichment (6-mer frequency, TF over GST control); in the test with ETV6, 1.03 fold enrichment (6-mer frequency, TF over GST control).

The values above are taken from article PMC7862700, “An all-to-all approach to the identification of sequence-specific readers for epigenetic DNA modifications on cytosine”.
